Measured values as given in PubChem BioAssay (NCI).
The panel holds about 83,000 compounds, 20% with a hit somewhere; the sample as a whole holds those more often.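 Plates (96-well) were seeded with cells, treated with compound at one concentration, and incubated for 48 hours before percent growth was determined.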 Unmarked numbers belong to inactive results. Active and inactive are the calls of the source.

System: U251 CNS
Assay: NCI-60 one-dose screen, 48 h (100 = growth as untreated, 0 = no growth, -100 = all killed)
Conditions: 10 µM
Procedure: Growth inhibition of the U251 human tumor cell line is measured as a screen for anti-cancer activity. Cells are grown in 96 well plates and exposed to the test compound for 48 hours. Compounds are tested at a single concentration, which is 10^-5 M for most compounds. The reported endpoint is percent growth (GI% or GIPRCNT), where numbers from 0 - 100% represent growth inhibition, and numbers from -100% - 0 represent cell death. For example, a value of 40 represents 60% growth inhibition. A value of 0 means no net growth occurred over the course of the experiment. A value of -40 indicates 40% of cells at the beginning of the experiment died by the end of the experiment. A value of -100 means all cells are dead at the end of the experiment.
NCI-60 Human Tumor Cell Lines Screen was performed using the standard one-dose NCI protocol, which is described in more detail at https://dtp.cancer.gov/discovery_development/nci-60/default.htm.
Compounds with GIPRCNT values below 10 were considered active. Activity score was based on GIPRCNT using the following formula: […]
Score is 0 for GIPRCNT values of 100 or above, 50 for GIPRCNT values of 0, and 100 for GIPRCNT values of -100.

Compound | growth
CC(=C\C(=O)Oc1ccc2c3c1OC1C(O)CCC4(O)C(C2)N(CC2CCC2)CCC314)/C=C1\CCCc2ccccc21 (stereo not given) | 47.4%
C=CC[Se]C(=O)c1cncc(C(=O)[Se]CC=C)c1 | -72.9% (active)
CC(=O)Oc1ccccc1C(=O)NC([Se])=NC1CCCCC1 | 24.2%
C=CC[Se]C(=O)c1ccc(C(=O)[Se]CC=C)s1 | -86.2% (active)
CC1=C2C(=C[C@@](C)(COP(=O)(Oc3ccccc3)Oc3ccccc3)[C@@H]2O)C(=O)[C@@](C)(O)C12CC2 | -43.4% (active)
COc1ccc(/C=C/C(=O)c2nc3ccccc3n2Cc2ccc(Br)cc2)cc1 | 50.2%
C#CC[Se]C(=O)c1ccc(C(=O)[Se]CC#C)s1 | 44.7%
COC(=O)C[C@](O)(CCCC(C)C)C(=O)O[C@H]1C(OC)=C[C@@]23CCCN2CCc2cc4c(cc2[C@@H]13)OCO4 | -19.5% (active)
O=C(NC([Se])=NC1CCCCC1)c1ccccc1 | 49.2%
CC[C@]12C=CCN3CC[C@@]4(c5ccc(OC)cc5N(C)[C@H]4[C@@](O)(C(=O)OC)[C@@H]1OC(=O)CCCC[P+](C1CCCCC1)(C1CCCCC1)C1CCCCC1)[C@@H]32 | -87.9% (active)
O=C(/C=C/c1ccc(Br)cc1)c1nc2ccccc2n1Cc1ccc(Br)cc1 | -86.3% (active)
C[C@H]1[C@@H](CC(=O)N[C@@H](Cc2coc3ccccc23)B(O)O)O[C@@H]2OC3(C)CC[C@H]4[C@H](C)CC[C@@H]1[C@@]24OO3 | -14.3% (active)
C[C@H]1[C@@H](Oc2ccc(-c3cn(-c4ccnc5cc(Cl)ccc45)nn3)cc2)O[C@@H]2OC3(C)CC[C@H]4[C@H](C)CC[C@@H]1[C@@]24OO3 | 39.1%
O=C(NC([Se])=NC1CCCCC1)c1ccc2c(c1)OCO2 | 27.6%
COc1ccc(OC)c(/C=C/C(=O)c2nc3ccccc3n2Cc2ccc(F)cc2)c1 | -74% (active)
CC(C)C[C@H](NC(=O)CNC(=O)C[C@H]1O[C@@H]2OC3(C)CC[C@H]4[C@H](C)CC[C@@H]([C@H]1C)[C@@]24OO3)B(O)O | 13.7%
COCCOCCOCCOc1ccc(-n2cc(CCCN(CCNc3ccnc4cc(Cl)ccc34)C(=O)CCC(=O)O[C@@H]3O[C@@H]4OC5(C)CC[C@H]6[C@H](C)CC[C@@H]([C@H]3C)[C@@]46OO5)nn2)cc1 | 46%
CC1=C(CCC=NNC(N)=O)C2=C(C)C3(CC3)[C@@](C)(O)C(=O)C2=C1 | -77.4% (active)
O=C(/C=C/c1ccccc1)c1nc2ccccc2n1Cc1ccc(Br)cc1 | -92.9% (active)
CC[C@]12C=CCN3CC[C@@]4(c5ccc(OC)cc5N(C)[C@H]4[C@@](O)(C(=O)OC)[C@@H]1OC(=O)CCC[P+](c1ccc(F)cc1)(c1ccc(F)cc1)c1ccc(F)cc1)[C@@H]32 | 18.5%

Compound | growth
O=C(NCCCCC(c1ccc(F)cc1)c1ccc(F)cc1)Nc1ccc([N+](=O)[O-])c(C(F)(F)F)c1 | 2.48% (active)
COc1cc(OC)c(S(=O)(=O)N(CCCl)CCCl)cc1C(=O)/C=C/c1cc(OC)c(OC)c(OC)c1 | -79.6% (active)
O=C(/C=C/c1ccc(Cl)cc1Cl)c1nc2ccccc2n1Cc1ccc(F)cc1 | 13.4%
O=C(/C=C/c1cccc(Br)c1)c1nc2ccccc2n1Cc1ccc(F)cc1 | -9.29% (active)
CC[C@]12C=CCN3CC[C@@]4(c5ccc(OC)cc5N(C)[C@H]4[C@@](O)(C(=O)OC)[C@@H]1OC(=O)CCC[P+](c1ccc(C)cc1)(c1ccc(C)cc1)c1ccc(C)cc1)[C@@H]32 | -91.2% (active)
COc1cc(OC)c(S(=O)(=O)N(CCCl)CCCl)cc1C(=O)/C=C/c1ccc(C)cc1 | -2.54% (active)
Cc1c2oc3c(C)ccc(C(=O)N[C@@H]4C(=O)N[C@H](C(C)C)C(=O)N5CCC[C@H]5C(=O)N(C)CC(=O)N(C)[C@@H](C(C)C)C(=O)OC4C)c3nc-2c(C(=O)N[C@@H]2C(=O)N[C@H](C(C)C)C(=O)N3CC(=O)C[C@H]3C(=O)N(C)CC(=O)N(C)[C@@H](C(C)C)C(=O)OC2C)c(N)c1=O (stereo not given in full) | 1.58% (active)
CCOP(=O)(CC(F)(F)C(F)(F)F)OCC | 73.7%
COC(=O)C[C@](O)(CCC(C)C)C(=O)O[C@H]1C(OC)=C[C@@]23CCCN2CCc2cc4c(cc2[C@@H]13)OCO4 | -25.2% (active)
N#C[Se]CC(=O)Nc1cccc(C(F)(F)F)c1 | -48.4% (active)
CCOP(=O)(OCC)C(NC(C)=O)C(=O)SCCN (stereo not given) | 106%
COP(=O)(CC(F)(F)C(F)(F)F)OC | 81.7%
COc1ccc2cc([C@H](C)C(=O)[Se]CCC#N)ccc2c1 | -95.3% (active)
CN(C)CCc1cn(C2CCC2)c2cccc(O)c12 | 65.7%
CC(=O)Oc1ccccc1C(=O)[Se]C(=NC(C)C)NC(C)C | -87.8% (active)
COC(=O)CCn1c(-c2ccc(-n3cc(-c4ccc(O[C@H]5O[C@@H]6OC7(C)CC[C@H]8[C@H](C)CC[C@@H]([C@H]5C)[C@@]68OO7)cc4)nn3)cc2)nc2ccccc21 | 32.5%
Cc1ccc2[nH]c(=S)n(-c3ccc(F)cc3)c(=O)c2c1 | 102%
CC[C@@]12CC(C(=O)OC)=C3Nc4cc5c(cc4[C@@]34CCN(C[C@H]3O[C@H]31)[C@@H]24)[C@@H]1[C@H](O5)[C@@H](O)[C@@]2(CC)CC(C(=O)OC)=C3Nc4cc(OC)ccc4[C@@]34CCN1[C@@H]24 | 17.2%
O=C(/C=C/c1ccc(F)cc1)c1nc2ccccc2n1Cc1ccc(Br)cc1 | -91.8% (active)
COc1cc2cc(C(=O)N3C[C@@H](CCl)c4c3cc(OC(=O)N3CCN(C)[C@@H]5CSSC[C@@H]53)c3ccccc43)[nH]c2c(OC)c1OC | 7.22% (active)
